High-throughput results (PubChem BioAssay)
DAX1 inh-1: DAX1 (NR0B1) inhibitors on StAR promoter, primary screen, cell-based, luminescence, SF-1 (NR5A1), full-length DAX-1. HEK293T StAR-luciferase reporter, SF-1/DAX-1 repression relief. inhibition, % at 6.8 µM. actives 1.1% (n = 370,000). AID 652010, 2013;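 active = inhibition above the mean over all tested compounds plus 3 SD, cut at about 3.6% in these data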;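 also: 0% = DAX-1 cells with DMSO and 100% = cells lacking DAX-1 with DMSO; higher inhibition means more luminescence from relief of DAX-1 repression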
DAX1 inh-2: DAX1 (NR0B1) inhibitors, primary screen, cell-based, HEK293, Gal4-DAX1, luciferase luminescence | actives 0.99% (n = 340,000) | HEK293 Gal4-DAX1 luciferase reporter | inhibition, % at 6.75 µM | Nuclear receptor subfamily 0 group B member 1 (Homo sapiens), P51843 | AID 504766, 2011;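 active = inhibition above the mean over all tested compounds plus 3 SD, cut at about 4.2% in these data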;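 also: 0% = DAX1-transfected cells with DMSO and 100% = empty-vector control cells with DMSO; inhibition shows as a rise in luminescence from relieved DAX1 repression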
Target sequence (P51843 207-470 limits assumed): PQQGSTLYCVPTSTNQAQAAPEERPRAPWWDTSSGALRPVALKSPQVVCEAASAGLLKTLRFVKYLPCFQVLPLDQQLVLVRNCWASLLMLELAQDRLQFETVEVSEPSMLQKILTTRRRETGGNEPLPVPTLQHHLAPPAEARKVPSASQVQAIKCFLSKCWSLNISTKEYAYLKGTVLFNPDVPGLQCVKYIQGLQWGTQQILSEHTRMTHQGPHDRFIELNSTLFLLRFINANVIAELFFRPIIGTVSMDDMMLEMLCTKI
hcDAF12 agonist: H. contortus DAF-12 nuclear receptor activators, primary screen, cell-based, luminescence, HEK293, lit1-tk-luc reporter; HEK293 hcDAF-12 lit1-tk-luc reporter; 0% DMSO, 100% Δ7-dafachronic acid; activation, % at 6.8 µM; AID 652067, 2013; actives 1.4% (n = 370,000);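 active = activation above the mean of all tested compounds plus 3 SD, cut at about 5.5% in these data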;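 also: 100% = response to 3 µM Δ7-dafachronic acid high control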
ssDAF12 agonist: S. stercoralis DAF-12 nuclear receptor activators, primary screen, cell-based, luminescence, HEK293, GRIP1 co-expression, lit1-tk-luc. activation, % at 6.8 µM. HEK293 ssDAF-12/GRIP1 lit1-tk-luc reporter; % of 3 µM dafachronic acid response. actives 1% (n = 370,000). Nuclear hormone receptor DAF-12 (Strongyloides stercoralis);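 active = activation above the mean over all tested compounds plus 3 SD, cut at about 0.9% in these data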;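 also: 0% = DMSO-only wells and 100% = 3 µM delta7-dafachronic acid wells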
hgDAF-12 ag: H. glycines DAF-12 receptor agonists, primary screen, cell-based, luminescence, HEK293, GAL4 fusion, UAS-luciferase; HEK293 GAL4-hgDAF12 UAS-luciferase reporter, agonist luminescence; normalized to butyrate control; activation, % at 6.8 µM; actives 1.8% (n = 370,000); AID 687014, 2013;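 active = activation above a cutoff set at the mean of all screened compounds plus 3 SD, cut at about 10% in these data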;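 also: 0% = DMSO wells and 100% = sodium butyrate wells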
Starred values were filed as active, the others as inactive. Most compounds without a hit are left out; they make up all but 4.1% or so of the library.

Nc1nc(=O)n(C2CC(O)C(CO)O2)cc1Cl (stereo not drawn) was read as DAX1 inh-1 3, hcDAF12 agonist 2, ssDAF12 agonist 3.1* and hgDAF-12 ag 5.
CCN1Cc2c(/C=C/c3ccccc3)nc3ccc(OC)cc3c2N(c2cccc(Cl)c2)C1 was read as DAX1 inh-1 -1, DAX1 inh-2 0, hcDAF12 agonist 5.7*, ssDAF12 agonist -1 and hgDAF-12 ag 3.
CN1C(=O)C[C@@](C#N)(C(=O)NCC(F)(F)F)[C@H]1c1ccccc1 was read as DAX1 inh-1 0, hcDAF12 agonist 3, ssDAF12 agonist -1 and hgDAF-12 ag 3.
For COc1ccc(CCNC(=O)c2ccccc2OCc2c(C)noc2C)cc1 the results were DAX1 inh-1 3.7*, DAX1 inh-2 -1, hcDAF12 agonist -1, ssDAF12 agonist -1 and hgDAF-12 ag -1.
For Cn1c(SCC(=O)NNC(=O)c2ccccc2O)nnc1-c1ccccc1 the results were DAX1 inh-1 1, DAX1 inh-2 0, hcDAF12 agonist 6.1*, ssDAF12 agonist 0 and hgDAF-12 ag 1.
CC(C)Oc1ccc(CCNC(=O)CC2C(=O)NCCN2C)cc1 (stereo not drawn) was read as DAX1 inh-1 2, DAX1 inh-2 4.4*, hcDAF12 agonist -1, ssDAF12 agonist -1 and hgDAF-12 ag -1.
For COc1ccc(C(=O)O/N=C(\C)c2nccs2)cc1 the results were DAX1 inh-1 0, DAX1 inh-2 -1, hcDAF12 agonist 0, ssDAF12 agonist -1 and hgDAF-12 ag 3.
`CC(c1ccccc1)N1CC[C@H]2C=CC[C@@H](C(=O)Nc3ccc(F)c(F)c3)[C@H]2C1=O` (stereo partly drawn) gave hcDAF12 agonist 1, ssDAF12 agonist -1 and hgDAF-12 ag -1.
`CCOc1ccc(C(=O)Cc2ccccc2)cc1` gave DAX1 inh-1 1, DAX1 inh-2 2, hcDAF12 agonist 2, ssDAF12 agonist 1.1* and hgDAF-12 ag 12*.
COC(=O)c1cccc(C(=O)N2CCCC(C(=O)c3cccc(OC(C)C)c3)C2)c1 (stereo not drawn) was read as DAX1 inh-1 -1, DAX1 inh-2 0, hcDAF12 agonist 5.8*, ssDAF12 agonist 0 and hgDAF-12 ag 0.
Screening CCOc1ccc2nc(-c3ccccc3)[nH]c2c1 returned DAX1 inh-1 0, DAX1 inh-2 -2, hcDAF12 agonist 5, ssDAF12 agonist 0 and hgDAF-12 ag 12*.
Cc1ccccc1/C=C1\CCCc2ccccc2C1=O was read as DAX1 inh-1 3, DAX1 inh-2 6.0*, hcDAF12 agonist 4, ssDAF12 agonist 1 and hgDAF-12 ag 10.
C/C(C=NNC(=O)c1cc(-c2ccc(C)c(C)c2)n[nH]1)=C/c1ccco1 was read as DAX1 inh-1 -3, hcDAF12 agonist -2, ssDAF12 agonist -2 and hgDAF-12 ag 4.
Screening Cn1c(COc2ccc([N+](=O)[O-])cc2)nnc1SCC(=O)NCC1CCCO1 (stereo not drawn) returned DAX1 inh-1 0, DAX1 inh-2 -1, hcDAF12 agonist -2, ssDAF12 agonist 1.0* and hgDAF-12 ag 0.
Cc1cccc(NC(=O)CSc2nc3ccccc3o2)c1 was read as DAX1 inh-1 1, DAX1 inh-2 2, hcDAF12 agonist 3, ssDAF12 agonist 0 and hgDAF-12 ag 13*.
Screening CC1(C)C2CC=C(/C=N/NC(=S)Nc3cccnc3)C1C2 (stereo not drawn) returned DAX1 inh-1 0, DAX1 inh-2 0, hcDAF12 agonist 1, ssDAF12 agonist 1.0* and hgDAF-12 ag -4.
For CCOc1ccc(Nc2nc(N)c3ccccc3n2)cc1 the results were DAX1 inh-1 2, DAX1 inh-2 -5, hcDAF12 agonist 4, ssDAF12 agonist 1.4* and hgDAF-12 ag 8.
`CCc1cccc2c(C(=O)CN3C(=O)NC4(CCCCC4)C3=O)c[nH]c12` gave DAX1 inh-1 3.9*, DAX1 inh-2 -1, hcDAF12 agonist -1, ssDAF12 agonist -2 and hgDAF-12 ag -8.
Screening O=C1c2ccccc2NC2(CCCC2)N1N=C1CCCC1 returned DAX1 inh-1 1, DAX1 inh-2 3, hcDAF12 agonist 4, ssDAF12 agonist -1 and hgDAF-12 ag 7.
COC(=O)Cc1ccc(NC(=O)c2ccc(Br)o2)cc1 was read as DAX1 inh-1 0, DAX1 inh-2 0, hcDAF12 agonist 3, ssDAF12 agonist -1 and hgDAF-12 ag 12*.
For O=S1(=O)CC(N2CCCC2)CN1 (stereo not drawn) the results were DAX1 inh-1 0, hcDAF12 agonist 0, ssDAF12 agonist -2 and hgDAF-12 ag -2.
Screening CC1(C)CC(=O)C=C(c2ccccc2-c2ccc3c(c2)OCO3)C1=O returned DAX1 inh-1 -1, hcDAF12 agonist 0, ssDAF12 agonist -1 and hgDAF-12 ag 0.
COc1cccc(O)c1CN1CCC(n2nccc2NC(=O)c2ccc3c(c2)OCO3)CC1 was read as DAX1 inh-1 0, DAX1 inh-2 1, hcDAF12 agonist 0, ssDAF12 agonist -1 and hgDAF-12 ag 2.
For COc1ccc2[nH]cc(C(=O)CN3CCC(C)CC3)c2c1 the results were DAX1 inh-1 1, DAX1 inh-2 3, hcDAF12 agonist 3, ssDAF12 agonist 1.3* and hgDAF-12 ag 7.
CCC(C)(C)C1CCC(=NNc2nc3ccccc3[nH]2)CC1 (stereo not drawn) was read as DAX1 inh-1 1, DAX1 inh-2 1, hcDAF12 agonist -1, ssDAF12 agonist -1 and hgDAF-12 ag 8.
For CCC(CO)Nc1ccn2nc(-c3cc(OC)c(OC)c(OC)c3)cc2n1 (stereo not drawn) the results were DAX1 inh-1 0, hcDAF12 agonist 0, ssDAF12 agonist -1 and hgDAF-12 ag 1.
`O=C(Nc1ccc(F)cc1F)c1ccc2c(c1)OCCO2` gave DAX1 inh-1 2, DAX1 inh-2 -1, hcDAF12 agonist 6, ssDAF12 agonist 0 and hgDAF-12 ag 13*.
O=C(CCCCl)N1CCc2[nH]c3ccccc3c2C1 was read as DAX1 inh-1 2, DAX1 inh-2 0, hcDAF12 agonist 5.6*, ssDAF12 agonist 1 and hgDAF-12 ag -1.
`CCOC(=O)N1CCN(C(=O)CCC(=O)N2CCOc3ccc(C)cc32)CC1` gave DAX1 inh-1 0, DAX1 inh-2 0, hcDAF12 agonist -1, ssDAF12 agonist -1 and hgDAF-12 ag 1.
